# Source: PubChem BioAssay
# The source made the active and inactive calls. Unless noted, how the calls were made is not given here.
# Tests used:
# [1] = anti-His antibody binders, primary screen, artefact control for SMM control protein annotation, biochemical, small-molecule microarray, 635 nm fluorescence (AID 1128); conditions: anti-His Alexa647 antibody binding, higher = more signal;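 further: score merges feature fluorescence with signal-to-noise for each printed compound spot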
# [2] = system: Human papillomavirus type 1a E7 protein (residues 1-88); test: HPV1a E7 small-molecule binders, primary screen, biochemical, small-molecule microarray, residues 1-88, 635 nm (AID 1129); conditions: small-molecule microarray binding, fluorescence 635 nm; higher = more signal
# [3] = target: Focal adhesion kinase 1 (Homo sapiens) (UniProt Q05397); test: small-molecule microarray binders of FAK, primary screen, biochemical, 635/667 nm fluorescence, BSA, DTT (AID 1130); conditions: PTK2 binding, 635 nm fluorescence, higher = more signal;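 further: composite of spot emission at 667 nm and signal to noise over triplicate slides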
# Sequence of Focal adhesion kinase 1 (Homo sapiens) (Q05397 whole entry, looked up): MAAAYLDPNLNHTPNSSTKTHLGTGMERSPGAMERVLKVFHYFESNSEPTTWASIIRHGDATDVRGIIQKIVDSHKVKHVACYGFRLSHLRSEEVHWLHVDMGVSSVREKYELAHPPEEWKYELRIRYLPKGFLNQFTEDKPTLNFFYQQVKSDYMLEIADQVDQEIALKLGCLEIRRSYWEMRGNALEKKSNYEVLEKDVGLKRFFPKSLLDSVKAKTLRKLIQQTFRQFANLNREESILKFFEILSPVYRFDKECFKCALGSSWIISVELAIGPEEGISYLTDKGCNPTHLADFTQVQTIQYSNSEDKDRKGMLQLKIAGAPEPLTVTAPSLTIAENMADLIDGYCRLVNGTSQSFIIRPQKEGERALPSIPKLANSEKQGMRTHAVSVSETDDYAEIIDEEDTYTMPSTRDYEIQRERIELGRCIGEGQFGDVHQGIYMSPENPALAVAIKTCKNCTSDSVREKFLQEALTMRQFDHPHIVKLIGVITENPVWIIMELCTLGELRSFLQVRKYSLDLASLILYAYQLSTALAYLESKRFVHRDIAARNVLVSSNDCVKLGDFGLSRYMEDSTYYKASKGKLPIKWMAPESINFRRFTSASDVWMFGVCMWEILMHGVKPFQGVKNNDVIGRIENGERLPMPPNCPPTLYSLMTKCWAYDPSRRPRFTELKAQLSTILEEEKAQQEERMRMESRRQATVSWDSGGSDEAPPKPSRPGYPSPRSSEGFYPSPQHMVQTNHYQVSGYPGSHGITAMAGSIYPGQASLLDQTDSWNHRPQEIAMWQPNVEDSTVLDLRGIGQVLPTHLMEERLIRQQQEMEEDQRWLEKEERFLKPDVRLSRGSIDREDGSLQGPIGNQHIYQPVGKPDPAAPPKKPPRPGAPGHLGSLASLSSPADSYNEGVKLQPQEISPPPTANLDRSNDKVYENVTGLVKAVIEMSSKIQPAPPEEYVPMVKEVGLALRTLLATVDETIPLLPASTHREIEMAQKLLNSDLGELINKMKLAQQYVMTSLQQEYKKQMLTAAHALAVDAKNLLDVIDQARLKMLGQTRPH
# [4] = system: Fibrinogen (Alexa647-labelled); test: fibrinogen binders on compound microarrays, profiling panel, artefact control for SMM control-protein annotation, biochemical, small-molecule microarray, 635/667 nm fluorescence (AID 1131); conditions: fibrinogen-A647 binding fluorescence, higher = more signal;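 further: z-score merges 667 nm fluorescence with per-spot signal-to-noise over triplicate slides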
# [5] = target: Follistatin (Homo sapiens) (UniProt P19883); test: follistatin binders on small-molecule microarrays, primary screen, biochemical, small-molecule microarray, 635/667 nm fluorescence (AID 1132); conditions: FST binding, 635 nm fluorescence, higher = more signal
# Sequence of Follistatin (Homo sapiens) (P19883 whole entry, looked up): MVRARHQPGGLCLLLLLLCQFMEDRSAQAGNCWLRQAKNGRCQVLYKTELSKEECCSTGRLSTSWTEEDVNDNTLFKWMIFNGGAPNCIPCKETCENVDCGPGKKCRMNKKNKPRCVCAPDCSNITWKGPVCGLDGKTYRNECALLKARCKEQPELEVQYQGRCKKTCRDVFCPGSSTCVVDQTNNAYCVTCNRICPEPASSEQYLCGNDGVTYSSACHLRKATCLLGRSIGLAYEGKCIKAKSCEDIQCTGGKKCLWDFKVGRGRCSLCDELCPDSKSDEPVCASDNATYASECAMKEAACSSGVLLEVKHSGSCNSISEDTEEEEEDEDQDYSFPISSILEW
# [6] = target: Fibroblast growth factor 2 (Homo sapiens) (UniProt P09038); test: FGF2 binders on small-molecule microarrays, primary screen, biochemical, small-molecule microarray, 635/667 nm fluorescence (AID 1133); conditions: small-molecule microarray binding, FGF2, fluorescence 635/667; higher = more signal
# Sequence of Fibroblast growth factor 2 (Homo sapiens) (P09038 whole entry, looked up): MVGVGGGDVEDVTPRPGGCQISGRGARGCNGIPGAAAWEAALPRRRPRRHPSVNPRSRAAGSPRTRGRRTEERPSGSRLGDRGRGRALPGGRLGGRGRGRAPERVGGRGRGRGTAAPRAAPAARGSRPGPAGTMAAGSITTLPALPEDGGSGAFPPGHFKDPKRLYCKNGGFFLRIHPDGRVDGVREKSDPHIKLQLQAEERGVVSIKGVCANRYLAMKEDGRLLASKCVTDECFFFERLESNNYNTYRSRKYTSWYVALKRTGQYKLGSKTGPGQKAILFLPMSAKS
# [7] = mitochondrial membrane potential change in A549 cells, profiling panel, cell-based, JC-1 fluorescence, basal, 24 h, 100 nL (AID 1138); conditions: higher = more signal;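 further: A549 lung adenocarcinoma cells under basal conditions with no added stimulus; test concentration not given here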
# Lefty1 = Lefty1 binders on small-molecule microarrays, primary screen, biochemical, small-molecule microarray, 635/667 nm fluorescence (AID 1139); conditions: small-molecule microarray binding, fluorescence 635/667; higher = more signal
# [8] = system: wheat germ agglutinin (Triticum aestivum), Alexa647-labelled; test: wheat germ agglutinin binders on compound microarrays, profiling panel, artefact control for SMM control-protein annotation, biochemical, small-molecule microarray, 635/667 nm fluorescence (AID 1140); conditions: WGA-A647 binding, 635 nm fluorescence, higher = more signal;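 further: score merges 667 nm feature emission with signal to noise over triplicate slides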
# [9] = target: Luciferin 4-monooxygenase (Photinus pyralis) (UniProt P08659); test: firefly luciferase enzyme inhibitors, primary screen, biochemical, luminescence, purified enzyme, 2006 set (AID 1141); conditions: SteadyGlo luminescence, 30 min, higher = more signal, called active from +8 up or from −8 down;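 further: cell-free assay with purified firefly luciferase at 100 ng per well in PBS; test concentration not given here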
# Sequence of Luciferin 4-monooxygenase (Photinus pyralis) (P08659 whole entry, looked up): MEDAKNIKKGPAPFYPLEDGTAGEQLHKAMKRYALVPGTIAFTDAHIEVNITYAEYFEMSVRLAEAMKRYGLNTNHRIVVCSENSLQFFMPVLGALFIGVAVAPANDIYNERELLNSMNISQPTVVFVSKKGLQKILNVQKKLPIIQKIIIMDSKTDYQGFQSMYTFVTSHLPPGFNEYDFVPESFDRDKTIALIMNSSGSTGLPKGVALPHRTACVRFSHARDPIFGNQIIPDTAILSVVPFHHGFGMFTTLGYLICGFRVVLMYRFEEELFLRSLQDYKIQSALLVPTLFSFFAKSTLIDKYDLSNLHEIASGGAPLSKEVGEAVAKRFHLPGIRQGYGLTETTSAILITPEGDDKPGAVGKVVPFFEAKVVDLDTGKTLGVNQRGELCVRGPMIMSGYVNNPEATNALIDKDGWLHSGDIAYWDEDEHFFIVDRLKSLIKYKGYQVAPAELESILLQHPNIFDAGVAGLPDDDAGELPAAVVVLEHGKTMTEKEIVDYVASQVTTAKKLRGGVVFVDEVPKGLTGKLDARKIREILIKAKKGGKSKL
# [10] = system: Wnt5a (protein binding on small-molecule microarray); test: Wnt5a binders on small-molecule microarray, primary screen, biophysical, 635/667 nm fluorescence (AID 1142); conditions: 635 nm fluorescence, higher = more signal;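 further: fluorescence read at 667 nm with signal to noise per printed feature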
# [11] = cell viability in Huh7 cells, primary screen, cytotoxicity control for HCV replication inhibitor project, CellTiter-Glo luminescence, basal, 48 h (AID 1143); conditions: Huh7 HCV replicon, higher = more signal, called active from +8 up or from −8 down;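 further: Huh7 hepatoma cells carrying a hepatitis C replication reporter with no stimulus; test concentration not given here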
# [12] = P. aeruginosa biofilm formation inhibitors, primary screen, PAO1 strain, BacTiter-Glo luminescence, LB-PBS (AID 1144); conditions: 12 h, higher = more signal
# [13] = CREB reporter modulators without forskolin, primary screen, cell-based, PC12, CRE-LacZ reporter, unstimulated (AID 1145); conditions: no forskolin, luminescence, 4.5 h, higher = more signal, called active from +8 up or from −8 down
# [14] = CREB reporter modulators under forskolin, primary screen, cell-based, PC12, CRE-LacZ reporter, forskolin-stimulated (AID 1146); conditions: luminescence, 4.5 h, higher = more signal, called active from +8 up or from −8 down;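 further: PC12 cells with 6xCRE LacZ reporter stimulated by forskolin 10 µM; beta-galactosidase reporter signal reflecting CREB driven transcription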
# [15] = target: Streptavidin (Streptomyces avidinii) (UniProt P22629); test: streptavidin binders on small-molecule microarray, primary screen, artefact control for SMM compound annotation, biophysical, 635/667 nm fluorescence (AID 1147); conditions: streptavidin binding, higher = more signal;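 further: signal reflects streptavidin binding to arrayed compounds as a control protein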
# Sequence of Streptavidin (Streptomyces avidinii) (P22629 whole entry, looked up): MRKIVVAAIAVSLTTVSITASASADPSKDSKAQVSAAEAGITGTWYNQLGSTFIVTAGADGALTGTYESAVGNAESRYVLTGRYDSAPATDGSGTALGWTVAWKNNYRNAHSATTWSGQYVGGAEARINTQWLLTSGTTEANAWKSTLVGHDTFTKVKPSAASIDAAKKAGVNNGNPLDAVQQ
# [16] = small-molecule binders of probe aInhba, primary screen, biochemical, small-molecule microarray, 635/667 nm fluorescence (AID 1148); conditions: higher = more signal;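 further: score merges 667nm spot fluorescence with signal-to-noise for antibody binding to printed compounds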
# Torsin-1A (Homo sapiens) [17] = target: Torsin-1A (Homo sapiens) (UniProt O14656); test: torsin A binders from cell lysate, primary screen, small-molecule microarray, wild-type, 635/667 nm (AID 1149); conditions: COS7 hTOR1A-WT lysate, 635 nm fluorescence, higher = more signal
# Sequence of Torsin-1A (Homo sapiens) (O14656 whole entry, looked up): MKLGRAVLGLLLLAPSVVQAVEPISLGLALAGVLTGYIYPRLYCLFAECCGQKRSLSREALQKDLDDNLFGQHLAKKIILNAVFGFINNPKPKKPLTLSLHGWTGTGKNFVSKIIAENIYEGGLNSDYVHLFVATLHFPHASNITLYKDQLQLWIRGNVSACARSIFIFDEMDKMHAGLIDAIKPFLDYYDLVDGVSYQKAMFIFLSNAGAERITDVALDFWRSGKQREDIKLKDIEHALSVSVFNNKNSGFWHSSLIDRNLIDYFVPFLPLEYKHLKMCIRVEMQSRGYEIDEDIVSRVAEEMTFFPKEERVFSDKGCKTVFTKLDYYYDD
# Torsin-1A (Homo sapiens) [18] = target: Torsin-1A (Homo sapiens) (UniProt O14656); test: small-molecule binders of mutant TOR1A in lysate, primary screen, cell lysate, small-molecule microarray, COS7 lysate, 635/667 nm fluorescence (AID 1150); conditions: COS7 hTOR1A mutant lysate, 635 nm fluorescence, higher = more signal;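 further: score pools 667 nm emission and signal to noise measuring lysate protein binding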
# [19] = system: Sonic hedgehog protein (Shh); test: small-molecule binders of Shh protein, primary screen, biochemical, small-molecule microarray, 635/667 nm fluorescence (AID 1151); conditions: small-molecule microarray binding, 635 nm fluorescence; higher = more signal;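 further: Shh protein binding to compounds spotted on small-molecule microarray slides; score combines spot fluorescence intensity with signal-to-noise across triplicate slides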
SMILES,composite z-score [1],composite z-score [2],composite z-score [3],composite z-score [4],composite z-score [5],composite z-score [6],z-score [7],composite z-score (Lefty1),composite z-score [8],z-score [9],composite z-score [10],z-score [11],z-score [12],z-score [13],z-score [14],composite z-score [15],composite z-score [16],composite z-score (Torsin-1A (Homo sapiens) [17]),composite z-score (Torsin-1A (Homo sapiens) [18]),composite z-score [19]
N#Cc1ccc(C(O)C2C=CC3C(=O)N(c4ccccc4)C(=O)C3N2Nc2ccc([N+](=O)[O-])cc2)cc1 (stereo not given),2.33,1.25,0.895,0.991,0.499,-0.207,-2.34,-0.44,1.4,0.279 (inactive),0.488,-0.843 (inactive),-0.532 (inactive),-0.0696 (inactive),-1.24 (inactive),1.86,0.252,0.0605,0.212,-0.51
C=C(CCCC)C(=O)CC[C@H](OC(C)=O)c1ccccc1OCCO,0.0808,-0.167,-0.176,-0.107,1.16,0.105,-0.012,1.36,0.737,-0.722 (inactive),0.241,-4.57 (inactive),1.09 (inactive),8.25 (active),-0.195 (inactive),-0.478,0.0902,-1.49,-0.447,1.42
Cc1ccc(S[C@]2(C(=O)NCC(F)(F)F)CC(=O)N(C3CCCCC3)[C@@H]2c2ccc(CO)cc2)cc1,1.12,0.408,-0.35,-0.0988,-0.16,-0.257,2.02,-0.583,0.235,-0.0377 (inactive),0.0911,-1.09 (inactive),0.12 (inactive),-0.529 (inactive),-0.147 (inactive),-0.777,-0.176,0.118,1.06,-0.121
C=CCOC(=O)[C@H]1[C@@H]2C(=O)O[C@@H](c3ccccc3)[C@@H](c3ccccc3)N2[C@@H](c2ccc(OCCOC(=O)[C@H]3C[C@H]4C(=O)NCC(=O)N4[C@H]3c3ccc(O)cc3)cc2)[C@]12C(=O)Nc1ccc(I)cc12,0.611,0.956,0.351,0.843,1.2,1.53,-1.28,0.971,0.204,-0.8 (inactive),0.112,-0.402 (inactive),-1.01 (inactive),-0.13 (inactive),-0.8 (inactive),0.343,-0.0736,0.406,0.349,1.55
C[C@]1(C(=O)NCC(F)(F)F)c2ccccc2C(=O)N(Cc2ccc(OC(F)(F)F)cc2)[C@H]1c1ccc(CO)cc1,0.781,0.269,0.273,0.0709,1.13,0.358,-0.274,0.369,0.314,-0.219 (inactive),-0.151,-2.8 (inactive),0.382 (inactive),0.324 (inactive),1.3 (inactive),0.0803,-0.128,-0.906,0.7,0.31
